Compound activity: PubChem BioAssay, several laboratories
A selection: hits, their analogues and other compounds. The true share with any hit is near 3.1%.
S1P3 antag: S1P3 receptor antagonists, primary screen, cell-based. CHO S1P3 NFAT-BLA reporter, FRET fluorescence, antagonist mode. AID 485, 2006. inhibition, % at 4.98 µM. Sphingosine 1-phosphate receptor 3 (Homo sapiens), Q99500. 170,000 compounds, 0.27% hits;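 active = inhibition above the plate cutoff, the mean inhibition of test wells on that plate plus 3 SD, cut at about 28% in these data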;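 note: cells challenged with S1P at its EC80 of 0.8 µM; blue over green emission ratio from cleaved BLA substrate after 4 h stimulation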
Target sequence (Q99500 whole entry, looked up): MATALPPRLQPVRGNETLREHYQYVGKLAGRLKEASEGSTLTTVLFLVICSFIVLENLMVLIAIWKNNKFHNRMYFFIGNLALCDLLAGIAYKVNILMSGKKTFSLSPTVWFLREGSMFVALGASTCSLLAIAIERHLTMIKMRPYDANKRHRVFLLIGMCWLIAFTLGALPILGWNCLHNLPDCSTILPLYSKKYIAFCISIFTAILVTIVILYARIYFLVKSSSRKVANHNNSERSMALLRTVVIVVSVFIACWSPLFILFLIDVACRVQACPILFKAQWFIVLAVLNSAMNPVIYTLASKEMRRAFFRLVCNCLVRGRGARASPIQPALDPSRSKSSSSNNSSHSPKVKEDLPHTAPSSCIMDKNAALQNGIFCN
EP2 modulator: EP2 receptor modulators, cAMP readout, primary screen, cell-based, HTRF cAMP, PGE2 stimulation; 260,000 compounds, 0.83% hits; induction, % at 25 µM; EP2-expressing cells, cAMP HTRF FRET, PGE2 co-stimulation;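 active = compounds whose cAMP rise, as percent of the full-agonist control response, exceeds 60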;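 note: rat C6 glioma line stably carrying human EP2 under a CMV promoter; the protocol text gives 20 µM as final concentration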
KCC2 mod: KCC2 cotransporter modulators, thallium flux, primary screen, cell-based, HEK293 KCC2, FluoZin-2 fluorescence, MLSMR; KCC2 cells, thallium flux FluoZin-2 fluorescence; AID 1456, 2008; 190,000 compounds, 2.2% hits; B-score of Tl+ flux slope (higher = more flux/activation; lower = inhibition) at 10 µM;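 active = thallium flux slope and its plate-corrected score both differing from the plate sample mean at a set confidence after two filtering rounds, in either direction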;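 note: slope of fluorescence scaled to starting intensity during 10 to 20 s after thallium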
EP2 antag: human EP2 receptor antagonists, primary screen, TR-FRET cAMP, C6 glioma cells; AID 1422, 2008; 260,000 compounds, 0.52% hits; inhibition, % at 25 µM; C6 glioma cells expressing human EP2; cells stimulated with saturating PGE2;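 active = percent inhibition above 40 after rounding to a whole number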;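 note: rat C6 glioma host cells with rolipram phosphodiesterase inhibitor present; the protocol text gives 20 µM as final concentration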
Numbers stand for hits; n = inactive; x = no result shown; ! = repeats disagree.

SMILES	S1P3 antag	EP2 modulator	KCC2 mod	EP2 antag
FC(F)(F)c1cccc(-c2nnc3ccc(C(F)(F)F)cn23)c1	93	n	x	n
CCOc1cc(C2C(C#N)=C(N)OC3=C2C(=O)CCC3)ccc1OCCN1CCOCC1 (configuration not stated)	x	n	x	n
N#CC1=C(N)SC(N)=C(C#N)C1Cc1ccccc1	n	n	x	n
CCOc1ccccc1-n1c(COc2ccc(OC)cc2)nnc1SCC(N)=O	x	n	x	n
O=c1oc2ccccc2cc1-c1nc(-c2cccs2)cs1	x	61.1	n	n
CC(=O)c1cccc(NC(=O)CSc2ccc(-c3ccc4c(c3)OCO4)nn2)c1	n	n	n	n
CCC(c1nnnn1C1CCCC1)N(Cc1ccccc1)Cc1cc2cccc(C)c2[nH]c1=O (configuration not stated)	x	63.8	x	n
CC(C)Cn1c(=O)c2ccccc2c2ccccc2c1=O	n	n	n	n
O=C(Nc1nnc(-c2ccccc2Cl)o1)c1nc2ccccc2s1	x	n	x	90.8
CCn1c(SCC(=O)Nc2ccccc2)nnc1-c1ccoc1C	x	n	x	n
Cc1nc(NC(=O)CSc2nc(COc3ccccc3)nc3ccccc23)sc1C	x	n	x	n
COC(=O)C1CCN(C(=O)COc2cc3sc(C)nc3c3sccc23)CC1	54.9	n	x	n
CC(=O)Nc1ccc2c(c1)/C(=C/c1ccc([N+](C)(C)C)cc1)c1ccccc1-2	x	n	x	48
O=S(=O)(c1ccccc1)N1c2cc(Cl)ccc2Oc2nc3ccccc3nc21	x	61.1	n	n
C/C(=N\NC(=S)Nc1cccc(C)c1)c1cccc(N)c1	n	n	9.25	n
Cc1cccc2cc(CN(C(=S)NC(C)c3ccccc3)C3CCCCC3)c(=O)[nH]c12 (configuration not stated)	x	n	x	n
CSc1ccccc1N=Cc1nc(-c2ccccc2)oc1O	n	60.6	x	n
CC(C)C(Sc1nc(-c2ccccc2)cc(-c2ccccc2)c1C#N)C(=O)O (configuration not stated)	n	61.9	n	n
CC(=O)Oc1ccc(N(c2ccccc2)S(=O)(=O)c2ccc(C)cc2)cc1	n	60.5	n	n
CCNC(=O)C(=O)Nc1nc(-c2ccccc2)cs1	x	n	x	n
CCCC(=O)Nc1c(C(=O)OCC)oc2ccccc12	n	n	n	n
CC(=O)N1CCN(c2ccc(NC(=O)COc3ccc(C(C)(C)C)cc3)cc2)CC1	x	n	x	n
CCN(CC)C(=O)CSc1nc(-c2ccccc2)ccc1C#N	n	n	n	n
COC(=O)C1CCN(C(=O)COc2ccc(Cl)cc2)CC1	n	n	n	n
Cc1ccc(/C=N/NC(=O)c2ccco2)s1	x	n	n	n
SMILES	S1P3 antag	EP2 modulator	KCC2 mod	EP2 antag
CN(C)S(=O)(=O)c1ccc(S(=O)(=O)N2CCN(c3ccc(F)cc3)CC2)cc1	x	n	x	n
Cc1ccc(/C=C2\SC(N3CCN(C(c4ccccc4)c4ccccc4)CC3)=NC2=O)o1	n	n	n	n
COC(=O)c1sc(NC(=S)NC(=O)c2cccc(C)c2)nc1C	n	n	18.4	n
CCCOc1ccc(Cn2c(=O)oc3ccc(C)cc32)cc1OC	n	n	n	n
CC(=O)Nc1ccc(CNC(=O)CN2CCOCC2)cc1	x	n	x	n
O=S(=O)(Nc1ccc2nc[nH]c2c1)c1ccccc1	x	n	x	n
N=C1[C@H](O)[C@]2(I)c3ccccc3N3C(=N)[C@H](O)[C@@H]4c5ccccc5N1[C@@H]4[C@@H]32	x	n	x	68.0
O=C(O)c1cccc(NC(=S)NC(=O)c2ccc(-c3ccc(Cl)cc3)o2)c1	n	63.8	n	n
COc1ccc(-c2nnc(SCC(=O)Nc3ccc(Cl)c(Cl)c3)n2C)cc1OC	x	n	x	n
Cc1cc(C)c2cc(C#N)c(SCC(=O)Nc3nc(C)c(C)s3)nc2c1	x	n	x	n
CCNC(=S)NNC(=O)c1cc(-c2cccc(OC)c2)nc2ccccc12	n	n	n	n
Cc1ccc2[nH]c(=O)c(CN(Cc3nnnn3C3CCCCC3)C3CCCCC3)cc2c1	x	69.1	x	n
Cc1ccc(-c2nc(C(N)=O)c3[nH]c(=O)n(CC4CCCO4)c3n2)cc1 (configuration not stated)	x	n	x	n
O=C(NC1CC1)c1ccc(CN2CCOCC2)cc1	x	n	x	n
CCOC(=O)C1CCCN(C(=O)c2cnn3c(C(F)(F)F)cc(-c4ccccc4)nc23)C1 (configuration not stated)	n	n	n	n
O=C(CNCC1CCCO1)Nc1ccc(N2CCCCCC2)cc1 (configuration not stated)	n	n	n	n
COc1ccc(Nc2nc3c(C)cccn3c(=O)c2C=NCc2ccccc2)cc1	n	64	n	n
CC1CCc2c(sc3nc(SCC(=O)NCc4ccco4)nc(N)c23)C1 (configuration not stated)	92.4	n	n	n
Nc1ncnc2c1ncn2C1CCCO1 (configuration not stated)	x	n	x	n
S=C(NNc1nc(Nc2ccccc2)nc(N2CCCCC2)n1)NC1CCCCC1	n	n	n	n
CC(=O)n1cc([C@H]2C=C(C(=O)Nc3ccccc3)O[C@@H](OCCCCO)C2)c2ccccc21	n	n	-5.1	n
c1csc(-c2nc3ccccn3c2NC2CCCCC2)c1	n	61	n	n
O=C(NCc1c(Cl)cccc1Oc1ccccc1)c1ccccc1	n	63.1	n	n
Cc1cccc(/C=N/NC(=O)NC2CCCCC2)c1	n	62.7	n	n
O=c1[nH]cnc2c1sc1nc(-c3ccccc3)c3c(c12)CCCC3	n	n	n	n
SMILES	S1P3 antag	EP2 modulator	KCC2 mod	EP2 antag
Fc1cccc2sc(Nc3nc4ccccc4s3)nc12	n	n	12	n
CN1CCN(c2ccc3nc(-c4ccc5nc(-c6ccc(O)cc6)[nH]c5c4)[nH]c3c2)CC1	x	n	x	48.8
COc1cc(/C=C2\C(=O)ON=C2c2ccccc2)cc(Cl)c1O	n	n	-5.3	n
Cc1nc(-n2nnc3ccccc32)c2c3c(sc2n1)CCCC3	x	61.1	x	n
CC(=O)NC(CSc1cc(C)nc2ccc(Br)cc12)C(=O)O (configuration not stated)	n	64.2	n	n
Cc1ccc(C(=O)NC(=S)Nc2ccccc2C(F)(F)F)cc1C	x	n	x	n
COc1ccccc1NC(=O)c1sc(NC(=O)COc2ccccc2)c(C#N)c1C	x	65.6	x	n
O=C(N/N=C/c1c(O)n(Cc2ccccc2)c(=O)c2ccccc12)c1cccnc1	n	n	-3.17	n
CC(C)=CCNc1ncnc2c1c(C#N)cn2[C@H]1O[C@H](CO)[C@@H](O)[C@@H]1O	x	n	x	n
O=C(Nc1ccc(-c2cn3ccccc3n2)cc1)c1cc(Br)ccc1O	x	n	x	44.6
CCOC(=O)c1c(-c2ccc(C)o2)csc1NC(=S)NC(=O)c1cccs1	n	n	6.3	n
Cc1cc2nc(SCC(=O)N(C)C)c3c(c2cc1C)CCCC3	x	61.6	n	n
COC(=O)c1c(NC(=O)c2ccco2)sc2c1C(C(=O)OC)CC2 (configuration not stated)	54.5	n	n	n
CCCn1c(SCC(=O)Nc2ccc(C)cc2C)nnc1-c1ccco1	x	n	x	n
CCCOC(=S)NC(=O)c1sc2ccccc2c1Cl	x	n	60	n
